Experimental data taken from the supplement of paper PMC8773631.
Where a name gives a salt, the structure may show the parent alone. ± gives the uncertainty stated by the source.

System: NCC-MFS5-C1
Assay: cell viability relative to DMSO control; higher = less growth inhibition
Details: 10 µM; treatment time: 3 days
Experimental: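 NCC-MFS5-C1 myxofibrosarcoma cells (1x10^4 per well, 384-well) were treated on day 2 with 10 µM of each drug. On day 5, viability was read by CCK-8 absorbance at 450 nm and normalised to the DMSO control (%), n = 2.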

SMILES	cell viability [%]
Nc1cc(C(Cl)=C(Cl)Cl)c(S(N)(=O)=O)cc1S(N)(=O)=O [Clorsulon]	89.3 ± 2.4
C[C@@H]1CCN(C(=O)CC#N)C[C@@H]1N(C)c1ncnc2[nH]ccc12	79.5 ± 2.5
S=C(NCc1ccc2c(c1)OCO2)N1CCN(c2ncnc3c2oc2ccccc23)CC1 [Amuvatinib (MP-470)]	86.1 ± 9
Nc1nc(F)nc2c1ncn2[C@@H]1O[C@H](CO)[C@@H](O)[C@@H]1O [Fludarabine]	96.3 ± 7.3
COc1c2occc2cc2ccc(=O)oc12 [Methoxsalen]	116 ± 22
Cn1nnc2c(C(N)=O)ncn2c1=O [Temozolomide]	99.4 ± 23
O=C(c1cc(Cc2n[nH]c(=O)c3ccccc23)ccc1F)N1CCN(C(=O)C2CC2)CC1	78 ± 9.1
COC(=O)c1ccc2c(C(=Nc3ccc(N(C)C(=O)CN4CCN(C)CC4)cc3)c3ccccc3)c(O)[nH]c2c1 [Nintedanib (BIBF 1120)]	39.1 ± 0.64
C[C@@H](CN1CC(=O)NC(=O)C1)N1CC(=O)NC(=O)C1 [Dexrazoxane]	122.6 ± 1.1
C#Cc1cccc(Nc2ncnc3cc(OCCOC)c(OCCOC)cc23)c1 [Erlotinib]	81.7 ± 5.8
N#CC1(c2ccc(NC(=O)c3cccnc3NCc3ccncc3)cc2)CCCC1 [Apatinib]	80.9 ± 2
O=c1[nH]c(=O)n([C@H]2C[C@H](O)[C@@H](CO)O2)cc1F [Floxuridine]	80 ± 3.9
Nc1cccc2c1CN(C1CCC(=O)NC1=O)C2=O (stereo not given) [Lenalidomide]	105 ± 4.7
O=c1[nH]cc(F)c(=O)[nH]1 [Fluorouracil (5-Fluoracil, 5-FU)]	78.9 ± 19
Fc1ccc(C(c2ccc(F)cc2)N2CCN(C/C=C/c3ccccc3)CC2)cc1 [Flunarizine 2HCl]	114 ± 12
CN(C)/N=N/c1[nH]cnc1C(N)=O [Dacarbazine]	82 ± 1.7
Nc1ncn([C@@H]2O[C@H](CO)[C@@H](O)[C@H]2O)c(=O)n1 [Azacitidine]	104 ± 13
COc1cc2nccc(Oc3ccc(NC(=O)NC4CC4)c(Cl)c3)c2cc1C(N)=O [Lenvatinib (E7080)]	75.4 ± 0.93
FC(F)(F)c1ccc(/C=C/c2nc(COc3ccc(CCCCn4ccnn4)cc3)co2)cc1 [Mubritinib (TAK 165)]	96 ± 3.5
C=CC(=O)Nc1cc2c(Nc3ccc(F)c(Cl)c3)ncnc2cc1OCCCN1CCOCC1 [Canertinib(CI-1033)]	84.2 ± 5

SMILES	cell viability [%]
Clc1ccc(C(c2ccccc2Cl)C(Cl)Cl)cc1 (stereo not given) [Mitotane]	76.1 ± 3.1
C=CC(=O)Nc1cc(Nc2nccc(-c3cn(C)c4ccccc34)n2)c(OC)cc1N(C)CCN(C)C [Osimertinib (AZD9291)]	2.66 ± 0.22
N=C(N)NC(=N)N1CCOCC1 [Moroxydine HCl]	91.2 ± 3.7
CN1CCN(CCOc2cc(OC3CCOCC3)c3c(Nc4c(Cl)ccc5c4OCO5)ncnc3c2)CC1 [Saracatinib (AZD0530)]	62.8 ± 3.8
O=C(O)C(=O)O.[NH-][C@@H]1CCCC[C@H]1[NH-].[Pt+2] [Oxaliplatin]	72.7 ± 2.5
COc1cc2ncnc(Nc3ccc(F)c(Cl)c3)c2cc1OCCCN1CCOCC1 [Gefitinib(ZD1839)]	95.1 ± 3.7
CC(C)(C#N)c1cc(Cn2cncn2)cc(C(C)(C)C#N)c1 [Anastrozole]	83.5 ± 5.1
O=C(Nc1nc2cccc(-c3ccc(CN4CCS(=O)(=O)CC4)cc3)n2n1)C1CC1 [Filgotinib (GLPG0634)]	93.1 ± 4.5
CC[C@@H]1/C=C(\C)C[C@H](C)C[C@H](OC)[C@H]2O[C@@](O)(C(=O)C(=O)N3CCCC[C@H]3C(=O)O[C@H](/C(C)=C/[C@@H]3CC[C@H](Cl)[C@H](OC)C3)[C@H](C)[C@@H](O)CC1=O)[C@H](C)C[C@@H]2OC [Pimecrolimus]	41.3 ± 5.4
C[C@@]12C[C@@]3(O)O[C@@H](O1)[C@]1(COC(=O)c4ccccc4)[C@H]3C[C@@]12O[C@@H]1O[C@H](CO)[C@@H](O)[C@H](O)[C@H]1O [Paeoniflorin]	83.6 ± 1.2
CNC(=O)c1ccc(N2C(=S)N(c3ccc(C#N)c(C(F)(F)F)c3)C(=O)C2(C)C)cc1F [Enzalutamide (MDV3100)]	80.3 ± 7.7
Nc1ncn([C@H]2C[C@H](O)[C@@H](CO)O2)c(=O)n1 [Decitabine]	134 ± 7.4
COc1cc2ncnc(Nc3ccc(F)c(Cl)c3)c2cc1NC(=O)/C=C/CN1CCCCC1	82.9 ± 3.8
COC(=O)N[C@H](C(=O)N[C@@H](Cc1ccccc1)[C@@H](O)CN(Cc1ccc(-c2ccccn2)cc1)NC(=O)[C@@H](NC(=O)OC)C(C)(C)C)C(C)(C)C [Atazanavir Sulfate]	67.8 ± 13
CCN(CC)CCNC(=O)c1c(C)[nH]c(/C=C2\C(=O)Nc3ccc(F)cc32)c1C [Sunitinib Malate]	7.73 ± 5.5
COc1cc2nccc(Oc3ccc(NC(=O)C4(C(=O)Nc5ccc(F)cc5)CC4)cc3)c2cc1OC [Cabozantinib malate (XL184)]	67.2 ± 21
Nc1ccn([C@@H]2O[C@H](CO)[C@@H](O)[C@@H]2O)c(=O)n1 [Cytosine β-D-arabinofuranoside hydrochloride]	118 ± 20
Nc1nc2[nH]cc(CCc3ccc(C(=O)N[C@@H](CCC(=O)O)C(=O)O)cc3)c2c(=O)[nH]1 [Pemetrexed Disodium Hydrate]	80.7 ± 2.4
C#Cc1cccc(Nc2ncnc3cc(OCCOC)c(OCCO)cc23)c1	92.2 ± 1.8
CC[C@@]1(O)C(=O)OCc2c1cc1n(c2=O)Cc2cc3c(CN(C)C)c(O)ccc3nc2-1 [Topotecan HCl]	33.3 ± 5.3
